# Screening results as filed in PubChem BioAssay.
# Sampled rows, rich in hits. Any-hit rate of the full collection: about 6.5%.
# MARV entry inh = inhibitors of Marburg virus binding or cell entry | 300,000 tested, 1.8% active | Potency, µM (doses to about 37.8 µM), for the others: at the top dose activity change, negative = inhibition, most hits filed as inhibitors | Marburg virus pseudotyped entry inhibition, cell reporter; calls by dose curve; tested in HEK293 cells; also: potency is read from the fitted curve at half-maximal effect
# FMDV antiviral = foot and mouth disease virus antiviral activity; FMDV antiviral cell-based qHTS; Potency, µM (top dose mostly 57.9 µM), without a hit: at the top dose activity change, negative = inhibition, hits mostly inhibitors; 410,000 tested, 1.2% active; AID 1159524; calls by dose curve; tested in HEK293T cells; also: read-out not given here; potency is read from the fitted curve at half-maximal effect; nearly all actives have a fitted effect of over 45% in size
# VACV mCherry inh = inhibitors of vaccinia virus infection (mCherry reporter signal); Vaccinia virus mCherry reporter infection, fluorescence; Potency, µM (highest dose often 36.5 µM), for the others: at the highest dose activity change, negative = inhibition, usual class: inhibitors; 310,000 tested, 0.63% active; AID 720579; calls by dose curve; tested in A549 cells; also: potency is read from the fitted curve at half-maximal effect; nearly all actives have a fitted effect of over 35% in size
# Lassa entry inh = Lassa virus entry inhibition | Potency, µM (titrated, usually from 37.9 µM), inactives show at the top dose activity change, negative = inhibition, usual class: inhibitors | 300,000 tested, 1.2% active | AID 540256 | Lassa virus pseudotype entry inhibition, cell reporter; calls by dose curve; tested in HEK293 cells; also: potency is read from the fitted curve at half-maximal effect; nearly all actives have a fitted effect of over 50% in size
# VACV Venus inh = inhibitors of vaccinia virus (Venus reporter); Vaccinia virus Venus reporter expression, fluorescence; Potency, µM (top dose mostly 36.5 µM), without a hit: at the highest dose activity change, negative = inhibition, actives largely listed as inhibitors; 330,000 tested, 0.46% active; AID 720580; calls by dose curve; tested in A549 cells; also: potency is read from the fitted curve at half-maximal effect; nearly all actives have a fitted effect of over 30% in size
# HCMV inh = inhibitors of human cytomegalovirus | HFF cells, HCMV-luciferase reporter, 72 h; hits give low values | activity change, negative = inhibition, % at 57.5 µM | 410,000 tested, 4.5% active; in the data active = activity change below about -60%; inconclusive = no clear call, values can overlap the other calls; inactive = above about -39%
#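 Screen run at 2 compound doses on HFFs infected with reporter HCMV, MOI 1 PFU/cell. Luciferase activity from cell lysates at 72 h post infection gave inhibition relative to buffer-only and Salinomycin wells.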
# Active calls of the source: *; i = inactive; ? = inconclusive; nt = not tested or not shown; + = active, no number; ! = a repeat was not active; [ ] = dose if it differs, or a comment. % is scaled to controls: 0 for no effect and ±100 for the full control effect.
SMILES,MARV entry inh,FMDV antiviral,VACV mCherry inh,Lassa entry inh,VACV Venus inh,HCMV inh
Cc1cccc(C)c1OCc1cc(C(=O)N2CCC(c3ccncc3)CC2)no1,?,-4.1%,-15.9%,14.1%[46.1 µM],-20.3%,?
Cc1cc(OCC(=O)Nc2cccnc2)c2c(C)cc(=O)oc2c1,nt,-15.4%,nt,nt,nt,0.7
Cc1ccc(S(=O)(=O)n2nc(-c3ccco3)nc2N)cc1,0.5%[46.1 µM],4.3%,-12.8%,10.8%,-10.4%,-67.2*
CSc1nc(-c2ccc(Cl)cc2)c(C#N)c(=O)[nH]1,12.3%[46.1 µM],-12.9%,i,-16.7%,-3.6%,-75.5*
Cc1nc(SCc2nc3ccccc3[nH]2)c2oc3ccccc3c2n1,?,?,nt,-7.2%,-19.3%,-16.0
COc1cccc(NC(=O)Nc2cccc(C(=O)O)c2)c1,?,?,2.4%,?,-0.4%,41.9
Cc1ccc2c(c1)ncc[n+]2CC(=O)c1ccc(Cl)cc1Cl,nt,nt,43.2%,nt,-27.1%,nt
Cc1ccc(NC(=S)Nc2ccc(C(C)C)cc2)cc1S(=O)(=O)N1CCCCCC1,?,0.0%,?,?,?,-99.0*
Cc1nc(NCc2ccco2)c2c(C)c(C)sc2n1,?,?,nt,8.1%,nt,-104.6*
CCCS(=O)(=O)NCc1c(C)ncc2c1CCN(C(=O)c1cccc(C(F)(F)F)c1)C2,nt,-15.9%,-8.6%,nt,-0.1%,nt
CCOCCCNC(=O)C1CCN(c2nc3ccc(Cl)cc3[nH]2)CC1,nt,4.3%,i,0.8%[46.1 µM],-6.2%,0.0
Cc1c(Cl)cccc1NC(=O)Cn1nc(C)c2sc3ccccc3c2c1=O,?,-3.4%,?,27.8%[46.1 µM],?,10.1
Cc1ccc(S(=O)(=O)CCSc2nc(C)cc(C)c2C#N)cc1,?,nt,10µM*,?,10µM*,-39.4
O=S1(=O)c2cc(Cl)ccc2N2CC[C@H](C2)N1Cc1ccc(Cl)c(Cl)c1,nt,nt,nt,nt,nt,-13.8
Cc1ccc(-c2nnc3n2N=C(c2ccccc2Br)CS3)cc1,?,-18.4%,-23.6%,?,-16.9%,-77.8*
c1ccc(C2=Nn3c(nnc3-c3ccncc3)SC2)cc1,?,-24.0%,i,4.1%,-4.8%,-73.2*
O=C(CSc1ncnc2[nH]ncc12)Nc1nc(-c2ccc(F)c(F)c2)cs1,?,14.1µM*,nt,?,nt,-90.4*
COc1ccc(CCNC(=O)c2cc3c(=O)n4cccc(C)c4nc3n(CCCN3CCOCC3)c2=N)cc1,nt,0.0%,nt,nt,nt,-95.4*
O=[N+]([O-])c1ccc(/C=N/n2cnc3ccccc32)s1,?,-7.4%,5.01µM*,?,6.31µM*,48.0
CC(=O)c1cc(-c2ccccc2)n(CCC(=O)NCCc2ccccc2)c1C,nt,-2.1%,-8.8%,?,-4.4%,?
COc1cccc(CNC(=O)CSc2nc3ccccc3nc2Cc2ccc(C)cc2)c1OC,nt,-6.5%,-15.2%,-0.5%[46.1 µM],-12.6%,-91.9*
Cc1cc2oc3c(c(=O)c2cc1C)C1(C(=O)N(C)c2ccccc21)N(CCO)C3=O (stereo unspecified),20.7%[46.1 µM],-0.2%,-8.8%,-1.2%[46.1 µM],-4.5%,11.3
CCOc1cc(N2CCOCC2)c(OCC)cc1NC(=O)c1ccccc1,-1.0%[46.1 µM],-14.1%,-9.8%,8.6%,-10.3%,-24.9
CCOC(=O)C1=CCN(S(=O)(=O)c2ccc(C)cc2)C1c1ccc(CC)cc1 (stereo unspecified),nt,-14.8%,-3.1%,nt,-18.1%,-96.8*
CCOc1ccccc1Oc1ncnc2c1oc1ccccc12,nt,-16.9%,-22.3%,-6.3%[46.1 µM],-5.8%,-11.4
SMILES,MARV entry inh,FMDV antiviral,VACV mCherry inh,Lassa entry inh,VACV Venus inh,HCMV inh
Cc1ccc(NC(=O)c2cnn3c2NC(=C2CC2)C=C3C(F)F)cc1C,nt,nt,-28.7%,nt,-27.5%,nt
Cc1ccc(-c2nnn(CC(=O)N(CC(=O)NC3CCCCC3)c3ccc(F)c(Cl)c3)n2)o1,?,12.6%,-9.9%[1.46 µM],12.6µM*,-27.7%,-12.2
N#Cc1nc(-c2ccc(COc3ccc(Cl)cc3)o2)oc1N1CCC(C(N)=O)CC1,12.6%[46.1 µM],?,-26.7%,-13.3%[46.1 µM],-24.0%,-64.7*
Cc1noc(C)c1-c1nc(N(C)C)c2ccccc2n1,nt,0.0%,nt,nt,nt,nt
N#Cc1ccc(S(=O)(=O)N2CCN(c3nc(-c4ccccc4)nc4ccccc34)CC2)cc1,nt,nt,i,nt,-14.2%,nt
CC(C)(C)c1cc(CCC(=O)NNC(=S)NC(=O)c2ccccc2)cc(C(C)(C)C)c1O,?,-25.2%,nt,?,nt,nt
C=CCc1ccccc1OCC(O)CN1CCN(c2ccccc2F)CC1 (stereo unspecified),-35.7%,?,nt,2.2%,-46.7%,21.2
COC(=O)CN1C(=O)C(O)(CC(=O)c2ccc(Br)cc2)c2ccccc21 (stereo unspecified),nt,-12.3%,i,nt,-9.6%,-62.3*
COC(=O)c1nc(N2CCN(S(=O)(=O)c3ccc(C)cc3)CC2)c2ccccc2n1,nt,nt,i,nt,-14.1%,nt
CC1=NS(=O)(=O)c2cc(Cl)ccc2N1,13µM*!,43.3%,-0.2%,?,-8.5%,24.0
COc1cc2c(=O)n(Cc3ccccc3Cl)c(=O)n(CC(=O)Nc3ccc(C)c(C)c3)c2cc1OC,-2.7%[46.1 µM],-1.7%,-20.5%,-14.4%[46.1 µM],-14.4%,-5.8
Cc1cnc(C)c(-c2ccc3c(c2)CC(CNC(=O)Cc2c(C)[nH]c4ccccc24)O3)n1 (stereo unspecified),nt,-23.9%,?,nt,?,nt
COc1ccc2[nH]c(-c3ccc(C)cc3)cc(=O)c2c1,?,-33.8%,-3.1%,4.11µM*,?,nt
CN(C)CCCn1c(=O)n(CCc2ccccc2)c(=O)c2c3c(sc21)CCCCC3,nt,?,nt,nt,nt,-19.0
CCOc1ccc(-c2cc(C(=O)O)c3ccccc3n2)cc1,20.6µM*,?,nt,11.6µM*,nt,69.1
COc1cc(Nc2nccc(Nc3ccc4c(C)[nH]nc4c3)n2)cc(OC)c1OC,nt,nt,nt,25µM*,nt,nt
COc1ccc(-c2nc3cnc(N4CCOCC4)nc3n(Cc3cccs3)c2=O)cc1,nt,-10.3%,nt,nt,nt,nt
COC(=O)/C=C1\Nc2ccc(Cl)cc2C(=O)NC1=O,nt,nt,nt,nt,nt,17.8
CCc1nnc(NC(=O)c2nc(S(=O)(=O)Cc3ccccc3)ncc2Cl)s1,?,-68.7%,i,?,-5.8%,-101.0*
CC1Cn2cc(C(=O)Nc3cccc(C(F)(F)F)c3)c(=O)c3c(Cl)ccc(c32)O1 (stereo unspecified),nt,-13.0%,-4.6%,9.6%[46.1 µM],8.9%,10.1
CCN(CC)c1cc(C)c2cc(NC(=O)c3ccc(Br)o3)ccc2n1,?,-28.0%,nt,1.4%,nt,?
CCOC(=O)c1c(C)[nH]c(C2=NNC(=NC3CC3)SC2)c1C,nt,22.4µM*,nt,nt,nt,nt
O=C(NN=C1CCCC1)c1[nH]c2ccc(Cl)cc2c1-c1ccccc1,?,-10.4%,-27.4%,?,-25.1%,-92.1*
O=C(Cc1c[nH]c2ccccc12)N1CCC(n2c(C3CCCO3)nc3cc(C(F)(F)F)ccc32)CC1 (stereo unspecified),nt,-5.8%,-14.4%,nt,-11.5%,nt
